Experimental data published in PubChem BioAssay (NCI).
Values joined by “and” are separate entries in the source; they are usually repeats but may differ in a detail not shown here. Identical values can stand only once. About 79,000 compounds went through this panel and 15% of them were active in at least one assay; those are over-represented in the sample as a whole. Active and inactive are the calls of the source. No stated cut-off is given here; in the data, active means growth inhibition above about 70%; inactive means the rest.

Experiment: NCI Yeast Anticancer Drug Screen. Data for the mlh1 rad18 strain (AID 175)
Settings: S. cerevisiae mlh1 rad18 strain growth inhibition; at 50.0 µM; stronger effect = higher value
Outline: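 Yeast w/ defined DNA-repair lesions; compound exposure; growth vs vehicle controls → % inhibition.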

Compound | growth inhibition
CCCCCCCCCCCOP(=O)(OCC)OCC | 99.7% (active)
CN1C[C@H]2[C@@H](C1=O)[C@H](c1ccccc1)ON2C | -1.85% (inactive)
Cc1cc(NC(=O)CCc2ccc(N3C(N)=NC(N)=NC3(C)C)cc2Cl)ccc1S(=O)(=O)F | 83.3% (active)
CN1CCc2cc3c(cc2C1)OCO3 | -17.9% (inactive) and 28.6% (inactive)
O=C1NC(=O)C(CCC(=O)c2ccc3ccccc3c2)C(=O)N1 | -25.8% (inactive)
CN(C)C(=O)Oc1c(Cl)cccc1Cl | 14.1% (inactive)
COC1=CC(=O)OC(CCc2ccccc2)C1 (stereo not drawn) | -4.85% (inactive)
CC([NH-])C(=O)O.CC([NH-])C(=O)O.[Cu+2] (stereo not drawn) | 19.6% (inactive)
CC(O)C[N+](=O)[O-] (stereo not drawn) | 4.8% (inactive)
Cc1ccc(SP(=S)(Sc2ccc(C)cc2)Sc2ccc(C)cc2)cc1 | 10% (inactive)
O=[As](O)(O)c1cc(F)ccc1F | -8.3% (inactive)
Nc1cc(C(=O)O)ccc1O.[Cl][Sn][Cl] | -19.4% (inactive)
O=C(/C=C/c1ccccc1)Nc1ccc(Cl)cc1C(=O)c1ccccc1 | 20.4% (inactive)
Oc1cc(Cl)c(O)c(Cl)c1 | -7.55% (inactive)
CC(CCF)C(N)C(=O)O (stereo not drawn) | 19.5% (inactive) and -7.8% (inactive)
COc1ccc([N+](=O)[O-])cc1N=Cc1ccc(N(CCCl)CCCl)cc1C | 17.1% (inactive)
O=[N+]([O-])c1ncccc1NCCN1CCCC1 | 4.7% (inactive)
C[N+](C)(C)CC1CCCCC1=O (stereo not drawn) | 44.5% (inactive)
